Cycloheximide cs: affects cycloheximide protein synthesis inhibition readout, counter-screen | cell reporter, cycloheximide protein synthesis inhibition counterscreen | AID 2314 | max response, % | 300,000 compounds, 12% hits; in the data active = max response mostly above about 13%, no sharp cut-off; inactive = mostly below about 14%; note: read at 38.3 µM for the half of the compounds with a filed dose
LmPK inh: inhibitors of Leishmania mexicana pyruvate kinase; Q27686; purified LmPK, Kinase-Glo ATP luminescence, 1 h; Potency, µM (series often up to 57.5 µM), most hits filed as inhibitors; 290,000 compounds, 0.37% hits; AID 1721
Target sequence (Q27686 whole entry, looked up): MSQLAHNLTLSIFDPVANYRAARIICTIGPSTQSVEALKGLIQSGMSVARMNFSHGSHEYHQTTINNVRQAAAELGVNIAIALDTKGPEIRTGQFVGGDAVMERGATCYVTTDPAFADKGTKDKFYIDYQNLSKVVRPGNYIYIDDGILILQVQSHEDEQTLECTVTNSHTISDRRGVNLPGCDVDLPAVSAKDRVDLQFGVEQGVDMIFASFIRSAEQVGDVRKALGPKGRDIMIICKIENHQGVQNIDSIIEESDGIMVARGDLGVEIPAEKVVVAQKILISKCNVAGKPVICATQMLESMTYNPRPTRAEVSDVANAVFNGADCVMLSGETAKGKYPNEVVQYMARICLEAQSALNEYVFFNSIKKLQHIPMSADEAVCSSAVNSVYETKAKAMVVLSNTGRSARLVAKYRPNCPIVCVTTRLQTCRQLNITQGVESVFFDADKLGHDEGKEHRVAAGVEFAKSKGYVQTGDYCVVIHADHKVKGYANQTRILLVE
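ATP generated from ADP (0.1 mM) and PEP (0.5 mM) by 0.1 nM LmPK over 1 h at room temperature (pH 7.2 imidazole buffer) was detected by coupled luciferase luminescence. Values were normalized to uninhibited and no-enzyme wells.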
Shiga inhibitor: inhibitors of Shiga toxin in Vero cells; Vero cells, Shiga toxin protein synthesis inhibition reporter; inhibition, % at 38.7 µM; 290,000 compounds, 9.2% hits; in the data active = inhibition mostly above about 28%, no sharp cut-off; inactive = mostly below about 43%
Pf growth 96h: P. falciparum growth inhibition at 96 hour, primary screen for plastid delayed-death inhibitors; P. falciparum luciferase reporter growth, 96 h; Potency, µM (highest dose often 28.7 µM), usual class: inhibitors; 320,000 compounds, 6.9% hits; AID 504834
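Readout is luminescence from an integrated firefly luciferase in P. falciparum. Red cells, 2% hematocrit and 0.05% parasitemia final, were cultured with compound through two parasite generations (96 hours) at 37 C, 5% CO2.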
Pf growth 48h: P. falciparum growth inhibition at 48 hours (one generation). P. falciparum luciferase growth in erythrocytes, 48 h. Potency, µM (doses to about 28.7 µM), most hits filed as inhibitors. 310,000 compounds, 5.9% hits. AID 504832
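In quantitative HTS format, infected erythrocytes bearing luciferase-reporter parasites were treated for a single generation at 37 C. Luminescence after adding detection reagent served as the growth measure.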
Each line names hits and unclear results; the compound was inactive in the other large screens. Hits are enriched below; roughly 22% of the tested compounds scored in any of these assays. Unless noted, calls come from the whole dose curve; as a rule, active = well fitted inhibition curve with a large enough effect; inconclusive = small, poorly fitted or top-dose-only effect, or another doubt; inactive = no such curve, though single readings can be large or run the other way.

O=C(COC(=O)c1ccccc1SCC(=O)N1CCCC1)NCc1ccccc1	Pf growth 48h inconclusive (no result: Cycloheximide cs, LmPK inh, Shiga inhibitor)
COCCN1C=C2C(=O)C(C)(OC(=O)CCC(=O)OC)C(=O)C=C2C=C1C1CC1 (configuration not stated)	Pf growth 96h inconclusive
CC(=O)c1ccc(OCc2ncc(C(F)(F)F)cc2Cl)cc1	Cycloheximide cs 36, Shiga inhibitor 76
COC(=O)C1=C(c2cccc(OCc3ccccc3)c2)C[C@@H]2CC[C@H]1N2C(=O)NCCc1ccc(F)cc1	Pf growth 96h inconclusive, Pf growth 48h 7.4µM (no result: Cycloheximide cs, LmPK inh, Shiga inhibitor)
CCOC(=O)C1=C(Nc2ccc(Br)cc2)CC(C)(O)C(C(=O)OCC)C1c1ccccc1 (configuration not stated)	none
Cc1ccccc1S(=O)(=O)Cc1ccc(C(=O)N2CC(C)CC(C)C2)o1 (configuration not stated)	Pf growth 96h 17µM (no result: Pf growth 48h)
Cc1cc(OCC(=O)N(C)Cc2ccccc2)ccc1Cl	Cycloheximide cs 28, Shiga inhibitor 24, Pf growth 96h inconclusive
CN(C)C(=S)Nc1cccc(F)c1	none
CNC1C(OC2C(O[C@@H]3C(O)C(O)[C@@H](N=C(N)N)C(O)C3N=C(N)N)OC(C)[C@@]2(O)CO)OC(CO)C(O)C1O (some centres not stated)	none (no result: Cycloheximide cs, LmPK inh, Shiga inhibitor)
CCOC(=O)Nc1cccc(NC(=O)c2cc(OC)cc(OC)c2)c1	Pf growth 48h inconclusive
N#Cc1c2n(c3c(=O)[nH]cnc13)CCCC2	none
CCOC(=O)N1CCC(N2C(=O)c3ccc(C(=O)NCc4ccco4)cc3C2=O)CC1	Pf growth 96h 12µM
O=[N+]([O-])c1cccc(S(=O)(=O)NCCCn2ccnc2)c1	none
c1cc2n(c1)-c1c(ccc3c1OCO3)CNC2c1ccc2c(c1)OCO2 (configuration not stated)	Pf growth 48h inconclusive
CCN(CC)S(=O)(=O)c1ccc(NC(=O)c2cccs2)cc1	Pf growth 96h inconclusive
CC1CCCCN1C(=O)CSc1nnc(-c2cccs2)o1 (configuration not stated)	Cycloheximide cs 48, Shiga inhibitor 67
COc1ccc(NC(=O)c2ccco2)cc1NC(=O)c1ccccc1	none
O=C(Oc1ccc(NC(=O)c2cc3c(cc2Br)OCO3)cc1)c1ccccc1	none
Cc1cccc(/N=C/c2nc(-c3ccccc3Br)oc2O)n1	Cycloheximide cs 21, Pf growth 96h inconclusive, Pf growth 48h inconclusive
Cc1cc(S(=O)(=O)N2CCN=C2c2ccccc2)c(Cl)cc1Cl	Pf growth 96h inconclusive
COc1ccc(NC(=O)CCCn2c(=O)c3sccc3n(Cc3ccccc3)c2=O)cc1	Cycloheximide cs 26, Pf growth 96h inconclusive, Pf growth 48h inconclusive
Clc1ccc(OCCOCCNCc2ccccc2)cc1Cl	Pf growth 96h 13µM (no result: Shiga inhibitor)
COc1ccccc1CNC(=O)C(=O)NCC1OCCN1S(=O)(=O)c1ccc(Br)cc1 (configuration not stated)	Pf growth 96h inconclusive, Pf growth 48h inconclusive
CC1Sc2ccc(C(=O)OCc3ccccc3Cl)cc2NC1=O (configuration not stated)	none (no result: Cycloheximide cs, LmPK inh, Shiga inhibitor)
COc1ccc(C2c3[nH]c4ccccc4c3C[C@H]3C(=O)N(c4ccccc4C(=O)NCCN4CCOCC4)C(=O)N23)cc1 (some centres not stated)	Pf growth 96h inconclusive, Pf growth 48h 13µM
O=C(O)CCC1(c2ccccc2)NC(=O)NC1=O (configuration not stated)	none
O=c1c2ccccc2sc2ccc(Cl)cc12	none
O=C(C1=C(O)/C(=C/c2ccc(O)cc2)CCC1)C(F)(F)F	Cycloheximide cs 30, Shiga inhibitor 44
O=C(c1ccoc1)N1CCC2(CC1)Oc1ccc(Cl)cc1C(=O)C21CC(c2ccccc2)=NO1 (configuration not stated)	Pf growth 96h inconclusive, Pf growth 48h 14.7µM
Cc1[nH]n(-c2ccccc2)c(=O)c1/C=N/NC(=O)c1ccc(O)cc1O	Cycloheximide cs 29, Shiga inhibitor 68, Pf growth 96h inconclusive (no result: Pf growth 48h)
O=c1c(C=NCc2cccnc2)c(C(F)(F)F)[nH]n1-c1nc2ccccc2s1	none
CC(=O)c1ccc(NC(=S)NC(C)CCc2ccccc2)cc1 (configuration not stated)	Pf growth 96h 9.3µM, Pf growth 48h inconclusive
CC(=O)N1CCn2c3c(c4cc(C)ccc42)CCCC31 (configuration not stated)	none
O=S(=O)(O)O	none (no result: Cycloheximide cs, LmPK inh, Shiga inhibitor)
CC(=O)Nc1ccc(S(=O)(=O)N2CCC(C(=O)N[C@@H](C)C(=O)NC3CCCC3)CC2)cc1	none
CCCCCCCCC(=O)NC(NC(=S)N1CCOCC1)C(Cl)(Cl)Cl (configuration not stated)	Pf growth 96h inconclusive, Pf growth 48h inconclusive
Cc1c(C(=O)N2CCCCCC2)oc2ccccc12	none (no result: Pf growth 96h)
C(=N\Nc1nc2ccccc2[nH]1)/c1ccncc1	Cycloheximide cs 33, Shiga inhibitor 69, Pf growth 48h inconclusive
CCN(CC)S(=O)(=O)c1cccc(C(=O)Oc2cccc(NC(=O)c3cccs3)c2)c1	Cycloheximide cs 25
O=c1[nH]cnc2ccccc12	none
O=C(CN1CCOCC1)Nc1ccc(C2CCCCC2)cc1	Cycloheximide cs 39 (no result: Pf growth 96h)
Cc1onc(-c2c(Cl)cccc2Cl)c1NC(=O)NNc1ccccn1	Cycloheximide cs 29
Cc1cc(-c2ccc(C(C)C)c(S(=O)(=O)N3CCOc4ccccc43)c2)on1	Pf growth 48h 15µM
CC(=O)N1CCn2c3ccc(C)cc3c3cccc1c32	Cycloheximide cs 24, Shiga inhibitor 47
N#Cc1c2n(c3c(=S)nc[nH]c13)CCCCC2	LmPK inh 22µM
COc1ccccc1N(CC(=O)NCCSCc1ccc(C)cc1)S(=O)(=O)c1ccccc1	Pf growth 48h inconclusive
O=C(CN1CCOCC1)NNC(=S)Nc1ccccc1	Pf growth 96h 13µM
Cc1cc(=O)n2[nH]c(-c3ccccc3Cl)cc2n1	Pf growth 96h 7.38µM
COc1ccc(S(=O)(=O)N2CCOC23CCN(S(=O)(=O)c2cc(C)ccc2OC)CC3)cc1	Pf growth 48h inconclusive (no result: Cycloheximide cs, LmPK inh, Shiga inhibitor)
Cc1ccc(OCCSc2nc(NC(C)C)nc(NC(C)C)n2)cc1	Pf growth 96h inconclusive, Pf growth 48h inconclusive
Cc1cc(C)cc(C(=O)OCC(=O)N2CCCCCC2)c1	none (no result: Cycloheximide cs, LmPK inh, Shiga inhibitor)
O=C(COc1cccnc1[N+](=O)[O-])Nc1ccc2c(c1)CCC2	Cycloheximide cs 20, Pf growth 48h inconclusive
CCCCOC(=O)c1ccc(NC(=O)c2cc(Cl)ccc2OC)cc1	Pf growth 96h inconclusive, Pf growth 48h inconclusive
COc1ccc(-c2nc(NC(=O)CSCCO)sc2C)cc1	Shiga inhibitor 70, Pf growth 96h inconclusive
CCCS(=O)(=O)c1cscc1NC(=O)c1c(-c2c(F)cccc2Cl)noc1C	Pf growth 96h inconclusive, Pf growth 48h inconclusive
O=C(c1ccc(NC(=O)C2(c3ccccc3)CCOCC2)cc1)N1CCOCC1	none (no result: Pf growth 96h)
CCC(C)OC(=O)C[N+](C)(C)CCOC1CC2CCC1(C)C2(C)C (configuration not stated)	Pf growth 48h 0.93µM
O=c1[nH]nc(SCc2nc3ccccc3s2)n1C1CC1	Cycloheximide cs 52, Shiga inhibitor 103
CCC(C)NC(=S)Nc1ccc(C(=O)OC)cc1 (configuration not stated)	Cycloheximide cs 26, Shiga inhibitor 56, Pf growth 96h inconclusive
CSc1ccccc1NC(=O)Nc1ccccc1	Cycloheximide cs 25, LmPK inh inconclusive, Shiga inhibitor 91
COC(=O)C1=C(c2cccc(OCc3ccccc3)c2)C[C@@H]2CC[C@H]1N2C(=O)NCCOc1ccccc1Cl	Pf growth 96h inconclusive, Pf growth 48h 13µM (no result: Cycloheximide cs, LmPK inh, Shiga inhibitor)
CCN(CC)CCNc1ncnc2c1[nH]c1ccc(OC)cc12	none

Screens deposited in PubChem BioAssay by National Center for Advancing Translational Sciences (NCATS).
